Assay outcomes: PubChem BioAssay, several laboratories
This is a sample that favours compounds with a hit; in the whole collection about 3.3% have one here.
Plk1 PBD FP – Plk1 polo box domain binding inhibitors, primary screen, biochemical, fluorescence polarization | Serine/threonine-protein kinase PLK1 (Homo sapiens), P53350 | AID 693, 2007 | 97,000 tested, 0.13% active | Plk1 PBD phosphopeptide binding | inhibition, %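 (tested at about 20 µM)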; in the data active = inhibition above about 34%, passing the limit was not always enough
Smad3 inh – Smad3/FoxH1 peptide binding inhibitors, primary screen, biochemical, TR-FRET. Mothers against decapentaplegic homolog 3 (Homo sapiens), P84022. TR-FRET Smad3/Dy647-FoxH1 peptide binding, europium anti-His. inhibition, % at 25 µM. 88,000 tested, 0.29% active;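 active = compounds that reduce the energy-transfer binding signal between the protein and its labelled peptide by more than half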;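 note: 0% = Smad3 plus labelled peptide maximal FRET and 100% = peptide-only background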
Target sequence (P84022 whole entry, looked up): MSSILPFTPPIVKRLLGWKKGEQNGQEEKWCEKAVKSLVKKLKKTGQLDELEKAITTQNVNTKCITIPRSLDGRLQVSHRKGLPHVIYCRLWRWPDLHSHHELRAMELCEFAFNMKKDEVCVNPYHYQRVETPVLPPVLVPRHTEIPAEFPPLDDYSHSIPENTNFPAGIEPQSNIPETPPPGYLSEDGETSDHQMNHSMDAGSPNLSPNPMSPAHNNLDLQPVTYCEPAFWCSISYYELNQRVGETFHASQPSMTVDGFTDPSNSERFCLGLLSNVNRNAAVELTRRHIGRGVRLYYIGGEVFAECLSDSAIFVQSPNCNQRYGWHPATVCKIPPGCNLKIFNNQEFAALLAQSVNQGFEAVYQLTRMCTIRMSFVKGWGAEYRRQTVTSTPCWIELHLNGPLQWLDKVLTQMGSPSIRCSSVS
ERa SRC1 inh – ERα–SRC-1 coactivator interaction inhibitors, primary screen, biochemical, TR-FRET, ERα LBD, estradiol-bound; Estrogen receptor (Homo sapiens), P03372; TR-FRET ER-alpha LBD / SRC-1 peptide; inhibition, % at 25.6 µM; 86,000 tested, 1.7% active; AID 629, 2007; in the data active = inhibition above about 50%;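 note: 0% = receptor plus peptide control and 100% = peptide only without receptor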
ERb coact inh – inhibitors of ERβ-SRC1 coactivator interaction, primary screen, biochemical, TR-FRET, ERβ LBD, SRC-1 peptide; 86,000 tested, 1.3% active; TR-FRET ER-beta LBD / SRC1-Cy5 peptide binding; receptor agonist-loaded with 1 µM estradiol; inhibition, % at 25.6 µM; Estrogen receptor beta (Homo sapiens), Q92731;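 active = compounds whose percent inhibition of the receptor-coactivator binding signal exceeds about 50% in the single-dose screen, limit read from the data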;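 note: 0% = receptor plus peptide wells without compound and 100% = peptide-only wells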
ERa coact pot – enhancers of ERα–SRC-1 coactivator binding, primary screen, biochemical, TR-FRET, ERα LBD, low estradiol; Estrogen receptor (Homo sapiens), P03372; TR-FRET ERalpha-LBD/SRC-Cy5 coactivator binding, 2 h; 100 = basal binding, no effect; coactivator binding (% of control), % at 25.6 µM; 86,000 tested, 1.3% active; AID 639, 2007; in the data active = activity above about 200%;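 note: binding measured in presence of low estradiol as agonist stimulus; 0% = peptide alone without receptor and 100% = receptor with peptide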
PLK1 kinase inh – human PLK1 kinase inhibitors, primary screen, biochemical, TR-FRET; Serine/threonine-protein kinase PLK1 (Homo sapiens), P53350; 97,000 tested, 0.53% active; recombinant PLK1 kinase, TR-FRET peptide phosphorylation; inhibition, % at 10 µM;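 active = inhibition of 50% or more in the single-concentration screen; inactive = inhibition below 50%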;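 note: 0% = DMSO max control and 100% = H-89 dihydrochloride min control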
* marks the source's active call; other numbers are inactive results; i = inactive; x = not tested or not shown; [ ] = dose if it differs, or a comment.

SMILES | Plk1 PBD FP | Smad3 inh | ERa SRC1 inh | ERb coact inh | ERa coact pot | PLK1 kinase inh
CCOC(=O)N1CCC(NC(=O)Cn2ncn3c(cc4sc(CC)cc43)c2=O)CC1 | x | -106 | 44 | 57*[fluorescence artefact?] | 112 | x
O=C(Nc1cccc(Cl)c1)Nn1cnnc1 | x | 2 | x | x | x | x
Cn1nc(CC(=O)N2CCN(c3ccccc3)CC2)c2ccccc2c1=O | -23 | 1 | -4 | -13 | 119 | -11
COc1ccc(C)cc1NC(=O)c1cnc2scc(C)n2c1=O | x | 7 | 20 | 9 | 216*[fluorescence artefact?] | x
C[C@@]1(CCOCc2ccccc2)NC(=O)NC1=O | x | -11 | x | x | x | x
Cc1noc(C)c1Cn1nc(C(=O)O)c2ccccc2c1=O | -16 | -1 | -3 | -3 | 81 | 51*
Cc1ccc(/C=c2\sc3nc(-c4ccccc4Br)nn3c2=O)o1 | -5 | -10 | 85*[fluorescence artefact?] | 66* | 60 | -2
CC1CCN(C(=O)Cc2nn(C)c(=O)c3ccccc23)CC1 | 20 | 3 | 9 | -2 | 121 | -4
COc1ccc(C2CC(c3c(-c4ccccc4)c4cc(Cl)ccc4[nH]c3=O)=NN2S(C)(=O)=O)cc1OC (stereo not given) | -5 | -26 | 69* | 43 | 131 | -4
CCN(CC)C(=O)Cn1nc(-c2ccccc2O)nc1SCC(=O)Nc1ccc(OC)cc1 | -2 | -1 | 5 | -2 | 95 | 2
COc1cc(-c2[o+]c3cc(O)cc(O)c3cc2O)cc(O)c1O | x | 6 | x | x | x | x
CC(C)Sc1nc(SCC(=O)NCc2ccco2)c2c3c(sc2n1)COC(C)(C)C3 | x | -2 | 1 | 0 | 195 | x
CC1Cn2c(nnc2-c2ccccc2O)S1 (stereo not given) | 27 | -8 | 10 | 9 | 97 | -20
CC(=O)Nc1cccc(NC(=O)CCc2ccccc2)c1 | 15 | -11 | 9 | -5 | 101 | 1
S=C(S)NCCN1CCNCC1 | x | 43 | x | x | x | x
CN(C)C[C@@H](O)c1ccc(Cl)c2ccccc12 | x | -2 | x | x | x | x
Oc1ccc2ccccc2c1CN(Cc1c(O)ccc2ccccc12)C1CCCCC1 | x | 19 | x | x | x | x
N#CCCS(=O)(=O)c1nnnn1-c1ccccc1 | 0 | -10 | 61* | 58* | 78 | -7
O=c1cc(N2CCN(c3ccc(F)cc3)CC2)[nH]c(=O)n1Cc1ccc(F)cc1 | 13 | -4 | 20 | 8 | 150 | -7
Cn1c(=S)c2[nH]c(SCCN3C(=O)c4ccccc4C3=O)nc2n(C)c1=O | x | -26 | x | x | x | x
O=C(c1ccccc1)c1ccccc1C(=O)N1CCOCC1 | -6 | 8 | 23 | 7 | 84 | -9
C[C@@H]1c2ccccc2Cn2cc3c(c21)C(=O)c1cccc(OP(=O)(O)OCc2ccccc2)c1C3=O | x | 1 | x | x | x | x
Cc1cc2cc(CNC(=O)c3ccc(S(=O)(=O)N(C)C)cc3)ccc2n1C | -2 | -18 | 4 | 15 | 126 | -21
CC(NC(=O)c1ccccc1NC(=O)c1ccco1)c1ccccc1 (stereo not given) | -11 | -49 | 34 | 12 | 241*[fluorescence artefact?] | -2
CN(C)Cc1c[nH]c2nc[nH]c(=O)c12 | x | 68* | x | x | x | x
SMILES | Plk1 PBD FP | Smad3 inh | ERa SRC1 inh | ERb coact inh | ERa coact pot | PLK1 kinase inh
CCOc1ccc2nc(NCCNC(=O)Nc3cccc(C)c3)c(C#N)cc2c1 | -18 | 4 | 51*[fluorescence artefact?] | 11 | 121 | -17
Cn1cccc1-c1nc2ccc(NC(=O)c3ccco3)cc2[nH]1 | 0 | 2 | -19 | -7 | 94 | -6
CC/C(=N\NS(C)(=O)=O)c1ccccc1 | -16 | 5 | 10 | -3 | 104 | 3
CCCn1c(SCC(=O)Nc2sc(C)c(C)c2C(=O)OC)nc2c1c(=O)n(C)c(=O)n2C | x | 6 | 51* | 47 | 246* | x
Cc1cc2ccccc2n1CCNC(=O)Cc1ccccc1 | -26 | -2 | 3 | 1 | 65 | -3
O=C1c2ccccc2C(=O)c2c(Nc3ccc4c5c(cccc35)C(=O)c3ccccc3-4)cccc21 | x | 83* | x | x | x | x
CCC(=O)Nc1nonc1-c1nc2ccccc2n1N(C(=O)CC)C(=O)CC | 1 | -1 | 59* | 50 | 59 | -1
Cc1nc2ccccc2n2c(O)c(CC(=O)O)cc12 | x | 12 | 41 | 58*[fluorescence artefact?] | 55 | x
COCCCn1c(SCC(=O)n2c(C)c(C)c3ccccc32)nnc1-c1ccoc1C | -13 | 4 | -21 | 9 | 108 | -8
BrC(c1cccc2ccccc12)c1cccc2ccccc12 | x | 5 | x | x | x | x
Cc1ccc(-c2nc3s/c(=C\c4ccco4)c(=O)n3n2)cc1 | -12 | -7 | 96*[fluorescence artefact?] | 58* | 23 | -2
CC(=O)O[C@H]1CC[C@@]2(C)C(=CC[C@@H]3[C@H]4CC[C@@H](c5cc(C(F)(F)F)n(C(C)=O)n5)[C@]4(C)CC[C@H]32)C1 | x | -6 | x | x | x | x
COc1cccc(C2CC(c3ccc(F)cc3)Nc3nc(N)nn32)c1 (stereo not given) | -13 | 28 | 9 | 16 | 308* | 8
O=C1Nc2ccccc2C12OCCS2 (stereo not given) | x | 0 | -5 | 54* | 96 | x
CSc1nc2ccc(Cl)cc2[nH]1 | 0 | 8 | -10 | 6 | 97 | -13
COc1ccc(-n2nnnc2SCC(=O)NCc2ccco2)cc1OC | 8 | 10 | 11 | 18 | 96 | -7
COc1ccc(-c2nc(CS(=O)CC(=O)NC3CCCc4ccccc43)c(C)o2)cc1OC (stereo not given) | 14 | -3 | -4 | -6 | 99 | 69*
CN(C)c1ccccc1CN1CCCN(Cc2ccccc2N(C)C)C1c1ccncc1 | x | 44 | x | x | x | x
COc1ccc(-n2cnnc2SCC(=O)c2cc(C)n(Cc3cccs3)c2C)cc1 | 7 | -11 | 21 | 25 | 248*[fluorescence artefact?] | 0
Cc1cc(C)n(-c2nc3ccccc3c(=O)n2OCC(N)=O)n1 | 13 | 5 | -3 | -7 | 97 | 0
O=C(c1cc(-c2cccs2)nc2ccccc12)N1CCN(S(=O)(=O)c2ccccc2)CC1 | 23 | -4 | 1 | 17 | 201*[fluorescence artefact?] | -8
CCN(CC)c1ccc2c(c1)oc(=O)c1c(Cl)cc(=O)oc12 | -67 | 13 | -6 | -7 | 309* | -10
